PubChem BioAssay
“And” between values parts separate entries of the source, which are not always exact repeats. Identical values can stand only once. Results filed as inconclusive are left out. For some of these results: Potency and affinity values are given separately. The source made the active and inactive calls. Unless noted, no rule for the calls is given here.

Tests used:
[1] = polyglutamine-triggered caspase-3 activation inhibitors, cell-based (AID 1583); details: polyglutamine-induced caspase-3 activation, cell assay; stronger effect = higher value;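 tested at 10 µM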
[2] = suppressors of polyQ aggregation in yeast, 75Q-TubU reporter (AID 1593); details: Yeast 75Q polyglutamine aggregation reporter
[3] = rescue of polyQ-huntingtin neuronal dysfunction in worms, whole organism, C. elegans mechanosensory neurons, N-terminal huntingtin (AID 1599); details: touch response, stronger effect = higher value
[4] = inhibitors of mitochondrial cytochrome c release, biochemical, purified mitochondria (AID 1603); details: stronger effect = lower value;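 also: mouse liver mitochondria challenged with calcium chloride; signal normalized to the plate average as 100%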
[5] = inhibitors of polyQ protein aggregation (AID 1604); details: polyglutamine-induced protein aggregation inhibition assay; stronger effect = higher value; tested at 2.5 µM
[6] = enhancers of glutamate uptake in motor neurons, MN-1 cell line (AID 1612); details: MN-1 motor neuron cells, stronger effect = higher value;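 also: tested at 1 µM final; 0% = mean of DMSO vehicle wells on each plate; positive means more glutamate uptake than control and negative means less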
[7] = reducers of polyQ inclusions in PC12 cells, cell-based, NGF-treated PC12, GFPQ80 (AID 1614); details: PC12 NGF-treated GFP-polyQ80 inclusion reduction;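 also: lower means fewer inclusions and 0 means no inclusions at all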
[8] = suppressors of polyglutamine aggregation in yeast, 75Q-TubH (AID 1616); details: S. cerevisiae 75Q-TubH polyglutamine aggregation suppression; stronger effect = higher value
[9] = circadian clock period modulators, cell-based, LOPAC library, luminescence reporter (AID 2774); details: circadian reporter cells, at 7 µM, actives lie on both sides;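 also: values are relative to mean of DMSO wells on each plate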
[10] = target: ATP-dependent translocase ABCB1 (Homo sapiens) (UniProt P08183); experiment: MDR1 (ABCB1) efflux transporter inhibition, cell-based (AID 377; in the data active = fluorescence slope change above about 50%); details: MDR1-expressing cells, fluorescent substrate accumulation slope; stronger effect = higher value; concentration not given here
ATP-dependent translocase ABCB1 (Homo sapiens), sequence (P08183 whole entry, looked up): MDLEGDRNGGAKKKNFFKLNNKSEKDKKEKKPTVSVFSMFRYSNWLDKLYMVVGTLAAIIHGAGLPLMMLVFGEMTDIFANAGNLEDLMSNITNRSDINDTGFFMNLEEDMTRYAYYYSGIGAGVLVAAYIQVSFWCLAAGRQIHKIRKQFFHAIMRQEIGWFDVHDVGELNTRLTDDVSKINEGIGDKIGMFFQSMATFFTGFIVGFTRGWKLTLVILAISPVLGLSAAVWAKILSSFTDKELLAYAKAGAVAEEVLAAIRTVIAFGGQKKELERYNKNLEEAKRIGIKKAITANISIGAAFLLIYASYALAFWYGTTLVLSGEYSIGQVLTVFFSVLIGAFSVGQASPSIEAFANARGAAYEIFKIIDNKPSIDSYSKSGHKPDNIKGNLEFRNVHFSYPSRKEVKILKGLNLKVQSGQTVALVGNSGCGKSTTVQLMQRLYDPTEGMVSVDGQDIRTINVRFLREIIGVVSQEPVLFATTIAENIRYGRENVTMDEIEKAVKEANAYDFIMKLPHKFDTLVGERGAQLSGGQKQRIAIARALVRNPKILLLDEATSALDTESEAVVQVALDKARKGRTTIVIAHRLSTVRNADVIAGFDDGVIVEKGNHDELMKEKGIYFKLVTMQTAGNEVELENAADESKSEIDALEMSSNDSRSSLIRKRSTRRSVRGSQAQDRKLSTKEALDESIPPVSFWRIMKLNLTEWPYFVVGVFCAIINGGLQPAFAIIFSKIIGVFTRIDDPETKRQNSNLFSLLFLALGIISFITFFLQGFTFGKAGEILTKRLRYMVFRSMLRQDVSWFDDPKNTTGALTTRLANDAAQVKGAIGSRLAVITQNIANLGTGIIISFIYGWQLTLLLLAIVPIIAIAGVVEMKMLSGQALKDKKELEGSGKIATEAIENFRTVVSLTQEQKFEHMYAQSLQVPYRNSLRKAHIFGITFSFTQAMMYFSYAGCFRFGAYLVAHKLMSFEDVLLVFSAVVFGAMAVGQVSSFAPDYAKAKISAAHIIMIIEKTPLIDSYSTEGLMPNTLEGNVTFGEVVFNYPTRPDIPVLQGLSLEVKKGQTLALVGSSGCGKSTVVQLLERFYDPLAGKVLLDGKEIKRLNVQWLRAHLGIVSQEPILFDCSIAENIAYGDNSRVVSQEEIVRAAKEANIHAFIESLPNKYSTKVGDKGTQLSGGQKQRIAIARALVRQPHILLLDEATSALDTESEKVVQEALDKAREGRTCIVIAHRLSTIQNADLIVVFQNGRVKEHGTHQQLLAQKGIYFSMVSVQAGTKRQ

[11] = hESC survival regulators, cell-based (AID 493140); details: human embryonic stem cell survival screen; stronger effect = higher value;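 also: cells exposed to compounds for four days before counting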

| SMILES | inhibition [1] | score [2] | rescue above control [3] | cytochrome c release ratio [4] | inhibition of aggregation [5] | glutamate uptake change [6] | inclusion score [7] | aggregation suppression score [8] | period change [9] | fluorescence slope change [10] | survival [11] |
| --- | --- | --- | --- | --- | --- | --- | --- | --- | --- | --- | --- |
| CC(=O)Oc1ccccc1C(=O)O | -10.2% | 1.29 | 9.45 | 1.35 | 61.5% | 9.8% | 2 | 1.28 | -0.135 h (inactive) | – | – |
| CC(=O)NCCCCCC(=O)O | 22.1% | 1.42 | -0.56 | 1.37 | 74.4% | -9.11% | 2 | 1.24 | – | – | – |
| N=C(N)N | 11.9% | 0.82 | -2.24 | 0.89 | 73.1% | 5.8% | 2 | 0.901 | – | – | – |
| CCN(CC)C(=O)c1cccc(C)c1 | 9.84% | 1.21 | -4.11 | 1.07 | 28.8% | 1.78% | 2 | 1.01 | – | – | – |
| O=C(O)CCCCC1CCSS1 (configuration not stated) | -33.9% | 0.61 | 2.24 | 0.89 | 39.2% | -7.39% | 2 | 0.186 | – | – | – |
| NC(=O)NO | -0.33% | 1.4 | -1.6 | 0.82 | 85.9% | 1.4% | 2 | 1.3 | -0.055 h (inactive) | – | – |
| CC1=C(C(=O)O)N2C(=O)[C@@H](NC(=O)[C@H](N)C3=CCC=CC3)[C@H]2SC1 | -6.99% | 1.49 | 19 | 0.86 | 74.7% | -0.28% | 2 | 1.56 | – | – | – |
| NC[C@H](O)c1ccc(O)c(O)c1 | 10.9% | 1.61 | -5.19 | 1.03 | 44.7% | 21.3% | 2 | 1.39 | 0.04 h (inactive) | – | – |
| CC(=O)Oc1cccc(O)c1 | -9.3% | 1.19 | 8.59 | 0.86 | -34.2% | -3.14% | 2 | 0.901 | – | – | – |
| CCCOc1ccc2nc(NC(=O)OC)[nH]c2c1 | 0.98% | 1.01 | 0 | 0.9 | 22.1% | -36.6% | 2 | 0.918 | – | – | – |
| Nc1nccs1 | 9.3% | 1.44 | -9.08 | 0.95 | 30.7% | 28.6% | 2 | 1.04 | – | – | – |
| CCCCCCCCCCCCCCCCCCOCC(O)CO (configuration not stated) | -51.6% | 1.03 | 2.94 | 1 | 34.7% | 11.1% | 2 | 0.825 | – | – | – |
| NS(=O)(=O)c1cc2c(cc1Cl)NC(C1CC3C=CC1C3)NS2(=O)=O (configuration not stated) | 13% | 0.98 | 1.81 | 1.07 | 5.88% | 1.35% | 2 | 0.424 | 0.225 h (inactive) | – | – |
| N[C@@H](CCC(=O)N[C@@H](CS)C(=O)NCC(=O)O)C(=O)O | 17.6% | 1.4 | -4.11 | 0.98 | 45.5% | 13.8% | 2 | 1.61 | – | – | – |
| COc1ccc(C2C(=O)c3ccccc3C2=O)cc1 | 2.6% | 0.47 | -9.34 | 1.11 | 79.6% | -8.78% | 2 | 0.401 | – | – | – |
| NC(Cc1ccc(Cl)cc1)C(=O)O (configuration not stated) | 2.04% | 1.27 | 22.3 | 0.79 | 83.3% | -15.1% | 2 | 1.23 | -0.015 h (inactive) | – | – |
| CN(C)/N=N/c1nc[nH]c1C(N)=O | 17.5% | 1.36 | -5.12 | 0.99 | 9.26% | -11.4% | 2 | 1.16 | – | – | – |
| C=CCc1ccc(O)c(OC)c1 | -5.5% | 1.31 | 11.4 | 1.29 | 81.4% | -8.45% | 2 | 1.76 | – | – | – |
| CCOC(N)=O | -5.88% | 1.23 | -10 | 0.98 | 58.9% | -13.5% | 2 | 1.21 | – | – | – |
| NCCCC(=O)O | 15.3% | 1.12 | -4.87 | 0.87 | 18.5% | -3.42% | 2 | 0.665 | 0.105 h (inactive) | – | – |
| Cn1c(=O)c2c(ncn2C)n(C)c1=O | 5.72% | 1.32 | 4.29 | 1.5 | 74.9% | -3.95% | 2 | 1.18 | 0.03 h (inactive) | – | – |
| CNC[C@H](O)c1cccc(O)c1 | -27.4% | 1.21 | -6.19 | 0.84 | 47.4% | 3.44% | 2 | 1.2 | -0.48 h (inactive) | – | – |
| NC(=O)c1ccc([N+](=O)[O-])cc1Cl | 5.22% | 1.24 | 31.2 | 1.06 | 82.5% | 19.4% | 2 | 1.31 | – | – | – |

| SMILES | inhibition [1] | score [2] | rescue above control [3] | cytochrome c release ratio [4] | inhibition of aggregation [5] | glutamate uptake change [6] | inclusion score [7] | aggregation suppression score [8] | period change [9] | fluorescence slope change [10] | survival [11] |
| --- | --- | --- | --- | --- | --- | --- | --- | --- | --- | --- | --- |
| Nc1ccc(C(=O)O)c(O)c1 | -17.6% | 1.08 | 7.16 | 1.48 | 88.8% | 2.47% | 2 | 1.24 | – | – | – |
| NC(=O)c1ccccc1O | -13.1% | 1.55 | 9.08 | 0.7 | 78.1% | 8.07% | 2 | 1.02 | – | – | – |
| CC(=O)N[C@@H](CS)C(=O)O | -21.7% | 1.46 | -1.36 | 1.05 | 79.6% | -3.8% | 2 | 1.2 | 0.1 h (inactive) | – | – |
| Nc1ccc(C(=O)O)cc1 | 2.66% | 1.16 | -2.5 | 0.9 | 72.2% | 15.6% | 2 | 1.25 | – | – | – |
| CCCCCC(C)N (configuration not stated) | -8.68% | 1.2 | 1.21 | 1.02 | -9.09% | 3.71% | 2 | 0.962 | – | – | – |
| Oc1cccc(O)c1 | 9.11% | 1.66 | 3.39 | 0.9 | 60.3% | 8.45% | 2 | 1.13 | – | – | – |
| NC(=O)c1ncn([C@@H]2O[C@H](CO)[C@@H](O)[C@H]2O)n1 | 21% | 1.56 | -2.31 | 1.02 | 21.6% | 14.1% | 1.5 | 1.25 | 0.065 h (inactive) | – | – |
| O=c1cc[nH]c(=S)[nH]1 | 2.52% | 1.24 | 1.48 | 1.09 | 41.5% | 7.71% | 2 | 1.48 | – | – | – |
| NC(=O)c1ncn([C@@H]2O[C@H](CO)[C@@H](O)[C@H]2O)c1O | 7.18% | 1.36 | -8.77 | 0.91 | 49% | 20.3% | 2 | 0.757 | -0.05 h (inactive) | – | – |
| COc1ccc(CN(CCN(C)C)c2ncccn2)cc1 | 10.6% | 1.36 | 1.69 | 1.27 | 22.2% | -15.6% | 2 | 1.43 | – | – | – |
| CCCOc1ccccc1-c1nc2n[nH]nc2c(=O)[nH]1 | -7.12% | 0.63 | 1.11 | 0.54 | 18.4% | -4.8% | 2 | 1.1 | -0.2 h (inactive) | 11.9% (inactive) | 9.92 (inactive) |
| CCO/C([O-])=N/c1c[n+](N2CCOCC2)no1 | -3.16% | 1.13 | 3.21 | 0.83 | 36.6% | 3.92% | 2 | 1.23 | 0.065 h (inactive) | – | 4.75 (inactive) |
| C[N+](C)(C)CCCCCC[N+](C)(C)C | 1.59% | 1.14 | -10.3 | 0.92 | 72.2% | 11.7% | 2 | 1.28 | -0.005 hour (inactive) and -0.2 hour (inactive) | – | 12.8 (inactive) |
| CN(C)C(=O)Oc1cccc([N+](C)(C)C)c1 | 15.7% and 16.9% | 1.16 and 1.39 | 10.4 and -12.8 | 0.9 and 1.01 | 74.6% and 38% | -18.8% and 13.6% | 2 | 0.695 and 1.29 | 0.06 h (inactive) | – | 12.1 (inactive) |
| Nc1ccc(S(=O)(=O)Nc2ccnn2-c2ccccc2)cc1 | -0.92% | 1.43 | -6.57 | 0.99 | 4.55% | 16.6% | 2 | 0.956 | 0.065 h (inactive) | – | 28 (inactive) |
| COc1ccc(CCN(C)CCCC(C#N)(c2ccc(OC)c(OC)c2)C(C)C)cc1OC (configuration not stated) | 15.1% | 1.28 | 2.45 | 0.62 | 62.8% | 24.7% | 2 | 1.45 | 0.12 h (inactive) | – | 22.4 (inactive) |
| C[C@](N)(Cc1ccc(O)c(O)c1)C(=O)O | 10.4% | 1.25 | 10.7 | 1.01 | 31.7% | 33% | 2 | 1.39 | -0.07 h (inactive) | 52.1% (active) | 3.58 (inactive) |
| O=C1NCC2(CCN(CCc3ccccc3)CC2)O1 | -2.12% | 1.22 | -3.96 | 1.11 | 88.9% | -8.17% | 2 | 1.64 | 0 h (inactive) | 54.1% (active) | 18.8 (inactive) |
| CCN(CC)CCNC(=O)c1cc(S(C)(=O)=O)ccc1OC | 6.97% | 1.47 | 10 | 5.94 | 79.2% | -0.98% | 2 | 1.49 | 0.15 h (inactive) | 144% (active) | 16.2 (inactive) |
| CN1CCC(=C2c3ccccc3CC(=O)c3sccc32)CC1 | 9.78% | 1.65 | 1.84 | 1.14 | 57.6% | 0.39% | 2 | 1.2 | -0.04 h (inactive) | 20.2% (inactive) | 5.83 (inactive) |
| Cc1cccc(C)c1OCC(C)N (configuration not stated) | -1.28% | 1.39 | 0.83 | 0.86 | 45.1% | 6.77% | 2 | 1.44 | 0.025 h (inactive) | 24.1% (inactive) | 21.7 (inactive) |
| Cc1nnc(SCC2=C(C(=O)O)N3C(=O)[C@@H](NC(=O)Cn4cnnn4)[C@H]3SC2)s1 | 0.61% | 1.27 | 4.54 | 0.92 | 13.4% | 0.76% | 2 | 1.05 | -0.065 h (inactive) | -6.8% (inactive) | 2.58 (inactive) |
| CN1CCN(CC(=O)N2c3ccccc3C(=O)Nc3cccnc32)CC1 | 9.26% | 1.57 | 18.8 | 1.27 | 63.5% | -10.6% | 2.5 | 1.19 | 0.09 h (inactive) | – | 8.33 (inactive) |
